Structures are written as SMILES. In all, about 360,000 compounds went through this assay and about 1,600 (0.44%) were called active. The sample as a whole holds a higher share of actives than the screen did. Values without a mark were called inactive.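 The calls were made as follows: active = inhibition above the screen-wide average plus 3 SD (cut at about 13% in these data); inactive = the rest.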

In this test the target is Galanin receptor type 3 (Homo sapiens) (UniProt O60755). The experiment in a line: blockers of human galanin receptor 3 – cell-based, fluorescence readout, primary screen (AID 651719).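 Also: forskolin and galanin both at EC90 stimulate the cells; cAMP rise reported by CNG channel membrane potential dye signal; 0% = forskolin plus galanin with DMSO and 100% = forskolin alone.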 To be noted: HEK293 GalR3-CNG cAMP membrane potential fluorescence; at 3 µM; active compounds read high; galR3 body fused to GalR1 C-terminus.
Galanin receptor type 3 (Homo sapiens), sequence (O60755 1-299 limits assumed): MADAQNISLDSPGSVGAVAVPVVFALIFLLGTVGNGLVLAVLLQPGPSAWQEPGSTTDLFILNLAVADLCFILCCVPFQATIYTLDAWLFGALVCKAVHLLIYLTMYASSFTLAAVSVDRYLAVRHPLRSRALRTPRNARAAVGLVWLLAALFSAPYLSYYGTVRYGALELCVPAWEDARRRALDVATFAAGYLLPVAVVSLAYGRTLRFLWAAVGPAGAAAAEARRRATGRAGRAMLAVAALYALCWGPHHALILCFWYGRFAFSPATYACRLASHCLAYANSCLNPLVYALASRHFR
A word on the inhibition: it is the relative decrease from the control value, in per cent. Turning to `Cc1noc(C)c1NC(=O)Nc1ccc2c(c1)C(=O)N([C@H](C)CO)C[C@H](C)[C@H](CN(C)Cc1ccncc1)OCCCC[C@@H](C)O2`, the inhibition was -3.2%.

In the case of `COC(=O)N1Cc2ccnnc2CC1c1ccccc1Br` (centres undefined), the inhibition was 1.18%.

Consider `COC(=O)c1ccc(COC(=O)c2cnc(Cl)c(Cl)c2)cc1`, for which the inhibition is -9.03%.

For the compound `CCOC(=O)Cn1c2c(n(-c3ccc(F)cc3)c1=O)C=C(c1ccccc1)[C@@H](C)C(C(=O)N(C)C1CCCCC1)=C2`, the inhibition was -7.9%.

In the case of `CC1CN(c2nc(Nc3ccccc3)nc(N)c2[N+](=O)[O-])CC(C)O1` (centres undefined), the inhibition is -0.56%.

For the compound `NC(=O)c1ccc(NC(=O)COC(=O)C(Cc2ccccc2)NC(=O)c2ccccc2)cc1` (centres undefined), the inhibition is 15.4% (active).

Turning to `O=C(O)Cn1c(Cc2ccccc2)nc2ccccc21`, the inhibition was -10.6%.

As to `COC(=O)Cc1nnn2c1[C@H](C)[C@@H](OC)c1cc(Br)ccc1-2`, the inhibition is -5.13%.

As for `COc1ccc(CC(=O)Nc2ccccc2NC(=O)c2ccco2)cc1OC`, the inhibition is -2.83%.

For the compound `COc1ccc(CCNc2nc(C)cc(C)n2)cc1OC`, the inhibition is -8.92%.

With `CN(CC(=O)Nc1ccc(OC(F)(F)F)cc1)C(=O)C1CCC1`, the inhibition was -3.79%.

Turning to `COc1ccc(NS(=O)(=O)c2ccc(NC(=O)c3ccc(N(C)S(C)(=O)=O)cc3)cc2)cc1`, the inhibition was 82.7% (active).

With `O=C(CC(c1ccccc1)c1ccccc1)NCC(O)c1ccc([N+](=O)[O-])cc1` (centres undefined), the inhibition was -3.68%.

Turning to `CCOC(=O)CN1C(=O)C(=O)c2cc(C)ccc21`, the inhibition was -3.3%.

As to `N#Cc1ccc(OCCCN2CCC(C(O)(c3ccccc3)c3ccccc3)CC2)c(F)c1`, the inhibition was -9.27%.

For `COc1ccc(-c2[nH]nc3c2C(c2ccncc2)C(C#N)=C(N)O3)cc1` (centres undefined), the inhibition was 16.3% (active).

For `COc1cc(C(=O)Nn2c(O)c(C3=c4ccccc4=NC3=O)sc2=S)ccc1O`, the inhibition is 19.3% (active).

In the case of `OC[C@@H]1CN(Cc2ccc(-c3ccccc3)cc2)C[C@H](n2cnc3c(NC4CCCC4)ncnc32)O1`, the inhibition was 27.1% (active).

For `Clc1cccc2c1C1CC2CCN1Cc1ccccc1` (centres undefined), the inhibition is -7.78%.

As for `CCOc1ccc(Br)cc1S(=O)(=O)N1CCC(C(=O)O)CC1`, the inhibition was -0.52%.

Regarding `CSc1nc2c(c(=O)[nH]1)C(c1cccc(Cl)c1Cl)CC(=O)N2` (centres undefined), the inhibition was 12.2%.

With `COc1ccc(C2Nc3ccccc3C(=O)N2c2ccc(Cl)cc2)cc1Cn1cc([N+](=O)[O-])cn1` (centres undefined), the inhibition is 28.1% (active).

In the case of `COCc1cc(N2CCN(C(=O)OC(C)(C)C)C[C@@H]2C)ccc1N1CCN(Cc2ccccc2)[C@H](C)C1`, the inhibition was -0.36%.

Regarding `C=CCN=C1NC(c2cccc(C(F)(F)F)c2)C(C(=O)OC)=C(C)N1C` (centres undefined), the inhibition is -7.24%.

`COCc1[nH]nc2c1C(c1ccccc1)N(c1ccccc1)C2=O` (centres undefined): the inhibition was -6.8%.

Consider `COc1ccc(C2CC(c3cccs3)=Nc3ccccc3S2)cc1OC` (centres undefined), for which the inhibition was -5.75%.

Regarding `Cc1ccc(S(=O)(=O)NC(=O)c2cccc(C)c2)cc1`, the inhibition was -0.66%.

For the compound `CCOc1ccc(C(C)=O)cc1COC(=O)CNC(=O)c1cccs1`, the inhibition was -0.09%.

Consider `COc1ccc(C2Nc3ccccc3C(=O)N2Cc2ccccc2)cc1Cn1nnc2ccccc21` (centres undefined), for which the inhibition was -2.99%.

Regarding `CCOc1ccc(C(=O)Nc2ccc(CN3CCOCC3)cc2)cc1Cl`, the inhibition was -8.84%.

In the case of `COC(=O)C1=C(C)N(Cc2cccc(C(F)(F)F)c2)C(=NCc2cccc(C(F)(F)F)c2)NC1c1ccccc1C(F)(F)F` (centres undefined), the inhibition is -1.24%.

In the case of `COC(=O)C(C(=O)OC)c1ccccc1NS(=O)(=O)c1cccc2ccccc12`, the inhibition was -6.36%.

Regarding `CC(=O)c1cccc(OCc2cc(C(=O)NC(C)Cc3cccnc3)no2)c1` (centres undefined), the inhibition was 0.17%.

For `Cc1c(N=Nc2ccc(N(C)C)cc2)c(=O)n(-c2ccccc2)n1C`, the inhibition is 4.41%.

Regarding `CCCCCCCCN1C(=O)[C@@H](CC(=O)NCCCC)C[C@@]2(C(=O)OC)C1=C[C@H](C(C)(C)C)O[C@@H]2C`, the inhibition was -5.71%.

On to `COc1cccc(CC(=O)N2CCN(C(=O)C(=O)c3cccc(C(F)(F)F)c3)CC2)c1`, for which the inhibition is 1.16%.

In the case of `CSc1nccc(NC(=O)c2ccc(C(C)(C)C)cc2)n1`, the inhibition is 104% (active).

Take `COc1cc(NC(=O)c2cc([N+](=O)[O-])ccc2Br)ccc1NC(=O)c1ccco1`: the inhibition is 22.4% (active).

Consider `COc1ccc(NC(=O)c2ccco2)cc1NC(=O)c1ccc(C#N)cc1F`, for which the inhibition was -2.95%.

On to `O=C(COC(=O)[C@H](Cc1ccccc1)NC(=O)c1cccs1)Nc1cc(F)ccc1F`, for which the inhibition is -2.8%.

On to `CN(Cc1cnccn1)C(=O)c1cc(COc2cccc(C(F)(F)F)c2)on1`, for which the inhibition was -2.96%.

For `CC(=O)OCCC(C)C`, the inhibition is -6.17%.

As to `Nc1ncnc2c1ncn2[C@@H]1O[C@H](C(=O)N2CCSC2)[C@@H](O)[C@H]1O`, the inhibition is -5.85%.

Take `CCOc1ccc(Br)cc1CSC(=N)N`: the inhibition is 58.7% (active).

Take `c1coc(CNc2ncnc3ccccc23)c1`: the inhibition was 82.2% (active).

Regarding `COc1ccccc1-c1ccc([C@@H]2C[C@H]3[C@H](CON3C)CN2S(=O)(=O)c2cc(Cl)cc(Cl)c2)cc1`, the inhibition was -6.77%.

`COc1ccc(N2CCN(C(=O)c3ccccc3NC(=O)C3=C(C)OCCS3)CC2)cc1`: the inhibition is -6.97%.

For the compound `CN(C)S(=O)(=O)c1ccc(C(=O)NCC(C)(C)N2CCOCC2)cc1`, the inhibition was -0.16%.

On to `CC(C)C[C@H](NC(=O)CC1CCCC1)C(=O)N1CCC[C@H]1C(=O)NCc1ccccc1`, for which the inhibition was 1.69%.

Take `N#Cc1cccc(C(=O)NCC2CCN(C(=O)C(=O)c3cc4ccccc4o3)CC2)c1`: the inhibition is -3.55%.

Take `CC[C@H](NC(=O)[C@H](Cc1ccccc1)NC(=O)[C@H]1O[C@@H](n2cnc3c(=O)[nH]c(N)nc32)[C@H](O)[C@@H]1O)c1ccccc1`: the inhibition was -6.3%.

For the compound `O=C(CC1C(=O)NCCN1CC(c1ccccc1)c1ccccc1)NCCc1cn[nH]c1` (centres undefined), the inhibition is 13.4% (active).

In the case of `CCN1C(=O)N[C@@H]2C[C@H](C(=O)N3CCCC3)[C@H](C)[C@H](c3ccccc3)C[C@@H]21`, the inhibition was -5.5%.

As to `COCCN1Cc2cccc(C(=O)Nc3ccccc3OC)c2C1=O`, the inhibition was 41.5% (active).

As for `CC(=NNC(N)=O)c1ccc(Cl)c(-n2cccc2)c1`, the inhibition was -8.67%.

For `CCOC(=O)c1c(NC(=O)CSc2nnc(Cc3csc(N)n3)n2C)sc(C)c1C`, the inhibition was -6.84%.

In the case of `CCOC(=O)N1CCN(Cc2nc3cc(NC(C)=O)ccc3n2C)CC1`, the inhibition is -9.27%.

As for `CN1C(=O)C2CC(O)C(SC3CC4C(=O)N(C)C(=O)C4CC3O)CC2C1=O` (centres undefined), the inhibition was -2.8%.

`CN(CC(=O)Nc1ccc(Cl)c(C(F)(F)F)c1)C(=O)CCC(=O)c1ccccc1`: the inhibition is -4.03%.

Turning to `CC(C)[C@@H](C)/C=C/[C@@H](C)[C@H]1CC[C@@H]2[C@]1(C)CCC1[C@]23C=C[C@]2(C[C@@H](O)CC[C@]12C)N(c1ccc([N+](=O)[O-])cn1)O3` (some centres undefined), the inhibition was 2.02%.

Turning to `Nc1nonc1-n1nnc(C(=O)N/N=C/c2cc(Br)ccc2O)c1CSC1=NCCS1`, the inhibition was 76.9% (active).

Regarding `CC(C)(C)C(c1nc2ccccc2[nH]1)n1c(Cc2csc3ccccc23)nc2ccccc21` (centres undefined), the inhibition was -6.57%.

With `C=CCN1C(=O)N(Cc2ccccc2)c2ccccc2S1(=O)=O`, the inhibition was -6.64%.

`COc1cc(C(=S)NC2CCCCC2)ccc1O`: the inhibition was -5.5%.

On to `COC(=O)Cc1ccc(OCC(=O)Nc2ccc(OC(F)(F)F)cc2)cc1`, for which the inhibition is 0.64%.

Regarding `COc1ccc(/C=C/C(=O)OCC(=O)N2CCN(S(=O)(=O)c3ccc(C)cc3C)CC2)cc1OC`, the inhibition is -2.95%.

For `O=C(NCc1ccccc1)[C@H]1CCCN1C(=O)[C@@H]1CCCN1C(=O)c1ccc(Cl)cc1Cl`, the inhibition was -7.72%.

In the case of `COC(=O)CNC(=O)c1ccccc1[N+](=O)[O-]`, the inhibition was -2.07%.

Consider `Cc1cc(Br)cn2c(Cc3ccccc3C(F)(F)F)c(-c3ccc(C#N)cc3)nc12`, for which the inhibition is -0.22%.

Regarding `O=C(NC(Nc1nc2ccc([N+](=O)[O-])cc2s1)(C(F)(F)F)C(F)(F)F)c1ccccc1`, the inhibition was 20% (active).

For `Cc1cc(C)c(C#N)c(SCc2ccc3c(c2)OCO3)n1`, the inhibition is -0.74%.

Consider `Nc1nc2c(ncn2[C@@H]2O[C@H](C(=O)N[C@H](Cc3ccccc3)C(=O)NCC3CCCCC3)[C@@H](O)[C@H]2O)c(=O)[nH]1`, for which the inhibition is -7.48%.

In the case of `Cc1[nH]c2ccccc2c1CC(=O)Nc1ccc(Nc2cccnc2)c(-c2cccc(Cl)c2)c1`, the inhibition was -2.4%.

`O=C(CC(O)(C(F)(F)F)C(F)(F)F)Nc1ccc(Cl)c(Cl)c1`: the inhibition is 58.6% (active).

Regarding `COc1ccc(N(C(=O)CNC(=O)c2ccco2)C(C(=O)NCC2CCCO2)c2ccccc2)cc1Cl` (centres undefined), the inhibition was 17.1% (active).

Regarding `Cn1cnc([N+](=O)[O-])c1Nc1ccccc1O`, the inhibition was 13.4% (active).

For `CCCOc1ccc(Cc2c(O)nc(SC)[nH]c2=O)cc1C`, the inhibition was -4.3%.

Regarding `O=C(NNC(=O)c1ccc(-n2cncn2)c([N+](=O)[O-])c1)c1ccccc1`, the inhibition was -6.89%.

For `COc1ccccc1CCn1cnc(-c2ccccc2)c1C(C)C`, the inhibition was -9.98%.

The values above are taken from PubChem BioAssay AID651719 (The Scripps Research Institute Molecular Screening Center, 2012).
